# The list is not random: actives were taken first. Their share in the collection is about 19%.
# DT40 TDP1 no CPT = qHTS for Inhibitors of human tyrosyl-DNA phosphodiesterase 1 (TDP1): qHTS in cells in absence of CPT; Potency, µM (highest dose often 46.2 µM), for inactives: at the top dose activity change, negative = growth inhibition, usual class: inhibitors; hit rate 15% among 420,000; DT40 Tdp1-/- hTDP1 cells, no CPT, ATP luminescence, 48 h; note: potency is the fitted concentration of half-maximal effect; nearly all actives have a fitted effect of over 55% in size
#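 Chicken DT40 Tdp1-/- cells complemented with human TDP1, screened without camptothecin (DMSO vehicle only), 400 cells/well. Compounds pin-transferred, cells incubated at 37 °C for at least 48 hr. Growth read as ATP-dependent luminescence (CellTiter-Glo, 30 min at RT).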
# HT1080 IDH1KD tx = qHTS for induction of synthetic lethality in tumor cells producing 2HG: qHTS for the HT-1080-IDH1KD cell line | Potency, µM (highest dose often 46.1 µM), without a hit: at the highest dose activity, negative = toxicity, hits mostly cytotoxic | HT-1080 IDH1 knockdown viability, ATP luminescence, 48 h | hit rate 2% among 360,000;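 note: potency is the fitted concentration of half-maximal effect; 0% = DMSO wells and -100% = cell-free medium wells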
#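 CellTiter-Glo luminescence after 48 h compound exposure at 37 degrees C of IDH1-knockdown HT-1080 cells in 5% FBS RPMI. %Activity scaled between DMSO wells and cell-free media wells, with curves fitted and assigned curve classes.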
# IL1B secr inh = qHTS for Inhibitors of Inflammasome Signaling: IL-1-beta AlphaLISA Primary Screen. hit rate 4.7% among 360,000. THP-1 LPS/ATP IL-1B secretion, AlphaLISA, 16 h; active compounds read low. activity change, % at 57.5 µM; in the data active = activity change below about -50%; inconclusive = mostly about -30% to -49%
#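 Secreted IL-1B measured by AlphaLISA bead assay after 16 h compound exposure of THP-1 cells; compounds (final up to 57.5 uM) added 1 h before LPS (250 ng/mL) and ATP (1.25 mM) stimulation; lower signal means less secretion.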
# DT40 TDP1 CPT = qHTS for Inhibitors of human tyrosyl-DNA phosphodiesterase 1 (TDP1): qHTS in cells in presence of CPT | chicken DT40 Tdp1-/-;hTDP1 cells + 20 nM CPT, ATP luminescence, 48 h | Potency, µM (series often up to 46.2 µM), for the others: at the top dose activity change, negative = growth inhibition, actives largely listed as inhibitors | hit rate 12% among 420,000; note: potency is the fitted concentration of half-maximal effect; nearly all actives have a fitted effect of over 55% in size
#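 Chicken DT40 Tdp1-/- cells stably complemented with human TDP1 were seeded at 400 cells/well in medium containing 20 nM camptothecin, exposed to pin-transferred compounds, and grown at 37 °C for at least 48 hr. Viability was read as ATP luminescence.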
# HT1080NT lethal = qHTS for induction of synthetic lethality in tumor cells producing 2HG: qHTS for the HT-1080-NT fibrosarcoma cell line; hit rate 1.6% among 360,000; HT-1080-NT fibrosarcoma viability, CellTiter-Glo ATP luminescence, 48 h; Potency, µM (highest dose often 46.1 µM), for the others: at the top dose activity, negative = less viability, most hits filed as cytotoxic;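 note: NT is the 2HG producing partner of a matched IDH1 knockdown line; potency is the fitted concentration of half-maximal effect; 0% = DMSO-treated cells and -100% = media-only wells without cells; nearly all actives have a fitted effect of over 55% in size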
#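 HT-1080-NT; 750 cells/well; 5% FBS RPMI; 48 h compound, 37 degrees C; CellTiter-Glo luminescence; curve fitting and curve-class assignment.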
# Numbers without * were called inactive; i = inactive; ? = inconclusive; . = not tested or not shown; [ ] = dose if it differs, or a comment. Unless noted, calls come from the whole dose curve; as a rule, active = well fitted curve in the direction sought with a large enough effect; inconclusive = small, poorly fitted or top-dose-only effect, or another doubt; inactive = no such curve, though single readings can be large; an effect the other way counts as inactive or inconclusive. Unless noted, % is set by controls: 0 for no effect and ±100 for the full control effect.
SMILES,DT40 TDP1 no CPT,HT1080 IDH1KD tx,IL1B secr inh,DT40 TDP1 CPT,HT1080NT lethal
COc1ccccc1-c1c(C(F)(F)F)oc2cc(OC(=O)c3ccccc3[N+](=O)[O-])ccc2c1=O,26µM*,-1%,-7,?,-1%
O=C(O)CCSC1CC(=O)N(c2ccccc2)C1=O (configuration not stated),10%,10%,14,-7%,7%
O=[N+]([O-])c1cccc2c[nH]nc12,-13%,.,.,?,.
COc1cc(CNCCSc2nnnn2C)cc(Br)c1OCc1ccccc1,?,0%,-28,?,-2%
O=C1CC(Sc2nnc(-c3ccccc3O)o2)C(=O)N1c1ccccc1 (configuration not stated),4.6µM*,4.5µM*,9,4.6µM*,?
OCc1ccccc1-c1cccc2nccn12,?,14%,0,?,28%
O=C(COC(=O)/C=C/C(=O)OCC(=O)Nc1ccccc1F)Nc1ccccc1F,?,-4%,-82*,?,-3%
CC(=O)N1CCN(S(=O)(=O)c2cccc(C(=O)N(Cc3ccccc3)c3ccc(C)cc3)c2)CC1,?,5%,-7,?,1%
O=C(NCCc1ccccc1)c1ccc(Cl)c(S(=O)(=O)N2CCCC2)c1,?,-1%,12,?,-2%
Cc1ccccc1C(=O)Nc1ccccc1N1CCCCC1,16µM*,-18%,37,?,-16%
CC1CC(C)CN(C(C)C(=O)Nc2cc(S(=O)(=O)N3CCCCC3)ccc2Cl)C1 (configuration not stated),15µM*,-2%,-15,?,-5%
CCc1ccc(NC(=O)C2CCN(S(=O)(=O)c3c(C)noc3/C=C/N(C)C)CC2)cc1,9.2µM*,1%,-27,?,0%
CCCCCCCCCCCCCCCC[N+](C)(C)CCl,2.3µM*,-30%,-92*,1.8µM*,-11%
Cc1ccc(-c2nc(CSCC(=O)N3CCCC3)c(C)o2)cc1,-38%,-12%,9,-45%,-2%
COc1ccc(Nc2cc(C(=O)NCc3ccco3)c3ccccc3n2)c(OC)c1,23µM*,-3%,9,?,-1%
COc1ccc(CNC(=S)Nc2cccc(C)c2)cc1,?,2%,2,-3%,8%
Cc1nnc(-c2cnn(-c3ccccc3)c2N)n1Cc1ccc(F)cc1,-27%,-11%,-16,1%,0%
CN(C)N=Nc1ccc(S(=O)(=O)/N=C(\O)c2ccccc2)cc1,-28%,6%,10,2%,9%
CCCNC(=O)C(C)n1nc(C)c2c(C)n(-c3ccccc3)nc2c1=O (configuration not stated),8%,.,.,0%,.
O=C(Nc1ccc(NC(=S)NC(=O)c2ccccc2Cl)cc1)c1cccc(Cl)c1,16µM*,?,-20,18µM*,-23%
Cc1ccc2oc(=O)n(CCNC(=O)Nc3ccc(Cl)cc3)c2c1,16µM*,.,.,23µM*,.
COc1ccc(S(=O)(=O)N2CCCC2C(=O)NCc2cccs2)cc1 (configuration not stated),-22%,0%,19,-27%,2%
CN(Cc1ccccc1)C(=O)CSc1nc2c(c(C(F)(F)F)n1)CCc1ccccc1-2,?,1%,?,29µM*,0%
Cc1ccc(NC(=O)C2CCC(CNS(=O)(=O)c3cccs3)CC2)cc1C (configuration not stated),15µM*,.,.,15µM*,.
CCOC(=O)N1CCN(C(=O)c2ccc(-c3ccccc3OC)nc2N2CCC(N3CCCC(CO)C3)CC2)CC1 (configuration not stated),-18%,.,.,18%[9.04 µM],.
SMILES,DT40 TDP1 no CPT,HT1080 IDH1KD tx,IL1B secr inh,DT40 TDP1 CPT,HT1080NT lethal
O=C(O)Cn1c(=O)c2c3c(sc2n(Cc2ccc(Cl)cc2Cl)c1=O)CCCC3,-24%,3%,0,-21%,-25%
S=C(NCCCN1CCOCC1)NN=C1c2ccccc2-c2ccccc21,5.8µM*,?,-14,5.8µM*,-24%
Cc1ccc(NC(=O)Cn2c(=O)n(Cc3ccc4c(c3)OCO4)c(=O)c3ccc(C(=O)NC4CCCCC4)cc32)c(C)c1,?,.,.,2.1µM*,.
COc1cc(-c2noc(CN3CCN(c4ccccc4)CC3)n2)cc(OC)c1OC,21µM*,.,.,?,.
Nc1cc(-c2ccccc2)ccc1O,?,.,14,-20%,.
Cc1ccc(NC(=O)Cc2coc3ccc(C(C)C)cc23)cc1Cl,29µM*,.,.,?,.
Oc1ccccc1-c1nc2c3ccccc3c3ccccc3c2[nH]1,18µM*,?,29,21µM*,?
Cc1cc2cc(C(c3nnnn3CC3CCCO3)N3CCCc4ccccc43)c(=O)[nH]c2cc1C (configuration not stated),?,11µM*,?,?,?
Cc1ccc(Cl)cc1NC(=O)COC(=O)CCN1C(=O)C2CC=CCC2C1=O (configuration not stated),-12%,-4%,4,-4%,0%
CC(=O)Nc1ccccc1OCC(=O)NC(C)c1ccc(F)cc1 (configuration not stated),?,-19%,-9,13µM*,4%
Nc1cnccc1Oc1cccc(C(F)(F)F)c1,-14%,-1%,0,?,5%
Cc1nn(C)c2c1c(C(F)(F)F)cc(=O)n2C(C)C(=O)NCc1ccccc1Cl (configuration not stated),-5%,.,.,-15%,.
COc1cccc(/C=N/Nc2nc(C)cc(=O)[nH]2)c1OC,-4%,-1%,25,-4%,15%
COc1ccc(CN2C(=O)C(CC(C)C)Nc3ncnc(N4CCN(c5ccccn5)CC4)c32)cc1 (configuration not stated),?,?,-58*,?,-19%
O=C1OC(c2ccco2)=N/C1=C\c1ccc(-c2cccc(C(F)(F)F)c2)o1,23µM*,-3%,0,?,-1%
Cc1ccc(CS(=O)(=O)c2ncc(Cl)c(C(=O)Nc3ccc(OC(F)F)cc3)n2)cc1,3.7µM*,?,-103*,3.7µM*,16µM*
COc1ccc(NC(=O)CSCCc2ccccn2)cc1OC,-7%,12%,16,-1%,8%
COc1ccc(OC)c(/C=C/C(=O)N2CCCc3ccccc32)c1,?,-1%,-77*,-26%,-11%

# Compound activity from PubChem BioAssay.
